Assay results: publication PMC5540273 (PLoS ONE, 2017)

Assays:
Details in all cases: concentration: 1 μM,replicates: in singlicate; n = 1
TNNI3K = test system: TNNI3K
TRKA = test system: T1, TRKA
T1 construct: gene NTRK1

TRKB = test system: TRKB
TRKC = test system: T2, TRKC
T2 construct: gene NTRK3

TRPM6 = test system: TRPM6
TSSK1B = test system: TSSK1B
TSSK3 = test system: TSSK3
TTK = test system: TTK
TXK = test system: TXK
[1] = test system: TYK2(JH1domain-catalytic)
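Also: KINOMEscan kinase panel screen.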

Row | Compound | %Inh (TNNI3K) [%] | %Inh (TRKA) [%] | %Inh (TRKB) [%] | %Inh (TRKC) [%] | %Inh (TRPM6) [%] | %Inh (TSSK1B) [%] | %Inh (TSSK3) [%] | %Inh (TTK) [%] | %Inh (TXK) [%] | %Inh [1] [%]
1 | O=C(NCC1CC1)c1ccc(-c2cc(C(=O)NC3CC3)ccc2F)cc1 [GW810445] | 0 | 14 | 0 | 0 | 0 | 0 | 0 | 12 | 0 | 19
2 | CCN1CCN(CCCC(=O)Nc2n[nH]c3nc(-c4ccc(O)cc4)c(Br)cc23)CC1 [SB-731579] | 0 | 38 | 2 | 0 | 0 | 0 | 0 | 0 | 0 | 52
3 | Cn1ccc2ncnc(Oc3ccc(NC(=O)Nc4cncc(C(F)(F)F)c4)c(Cl)c3)c21 | 61 | 51 | 55 | 88 | 0 | 0 | 0 | 0 | 0 | 0
4 | CNC(=O)c1ccccc1Nc1nc(Nc2cccc(CS(C)(=O)=O)c2)ncc1C.O=CO [GSK1520489] | 66 | 98 | 91.1 | 97.4 | 78 | 9 | 0 | 93.8 | 99.7 | 99.6
5 | CCn1c(-c2nonc2N)nc2cncc(CNC3CCNCC3)c21.Cl [SB-747651] | 4 | 0 | 43 | 24 | 21 | 55 | 6 | 0 | 16 | 31
6 | O=C(Nc1cccc(C(F)(F)F)c1)c1cccc(Oc2ccc3nccn3n2)c1 | 35 | 0 | 22 | 50 | 0 | 0 | 16 | 0 | 7 | 23
7 | Cn1ccc2ncnc(Oc3ccc(NC(=O)Nc4cnn(C(C)(C)C)c4)c(Cl)c3)c21 | 54 | 39 | 56 | 82 | 0 | 0 | 7 | 4 | 0 | 0
8 | C[C@@H](Oc1cc(-n2cnc3cc(-c4ccncc4)ccc32)sc1C(N)=O)c1ccccc1Cl [GSK479719] | 29 | 66 | 52 | 50 | 0 | 34 | 13 | 2 | 0 | 25
9 | COc1cc(Nc2nccc(N3CCC(NC(=O)c4cccc(C#N)c4)C3)n2)cc(OC)c1OC (stereo not shown) [GSK1379751] | 14 | 60 | 53 | 64 | 0 | 10 | 7 | 0 | 9 | 72
10 | Cn1cc(-c2cccc3c(N)c(C(N)=O)nnc23)cn1 | 5 | 24 | 0 | 0 | 35 | 0 | 0 | 1 | 0 | 19
11 | Cc1cccc2c(-c3ccncc3)c(-c3ccc(F)cc3)nn12.Cl [GW461487] | 8 | 37 | 0 | 0 | 0 | 4 | 15 | 0 | 0 | 7
12 | COc1ccc(Nc2nccc(N3CCC(NC(=O)c4cccc(C#N)c4)C3)n2)cc1 (stereo not shown) [GSK1379730] | 0 | 40 | 14 | 43 | 0 | 0 | 12 | 0 | 41 | 44
13 | NC(=O)Nc1sc(-c2ccc(F)cc2)cc1C(N)=O [GW789449] | 24 | 98.6 | 89 | 67 | 1 | 0 | 0 | 32 | 21 | 98.6
14 | Cl.c1ccc(Oc2ccc(Nc3ccnc4cc(-c5ccc(CN6CCNCC6)o5)ccc34)cc2)nc1 [GW567142] | 0 | 98.7 | 0 | 15 | 50 | 0 | 5 | 0 | 11 | 3
15 | Cl.Cl.NC[C@H](CC1CCCCC1)NC(=O)c1ccc(-c2ccnc3[nH]ccc23)s1 [GSK1581428] | 0 | 77 | 26 | 54 | 7 | 84 | 25 | 41 | 0 | 29
16 | Cl.Nc1n[nH]c2cc(-c3ccccn3)ccc12 [GSK2189892] | 0 | 23 | 0 | 0 | 0 | 0 | 8 | 14 | 0 | 0
17 | O=C(Nc1ccc(Oc2ccc3nc(NC(=O)C4CC4)cn3n2)c(F)c1)c1cccn(-c2ccccc2)c1=O | 12 | 87 | 80 | 20 | 0 | 0 | 0 | 10 | 69 | 0
18 | Cc1ccc(C(=O)Nc2ccc(Oc3ccc4nc(NC(=O)C5CC5)cn4c3)c(F)c2)c(=O)n1-c1ccccc1 | 24 | 100 | 99.9 | 99 | 0 | 12 | 0 | 17 | 76 | 20
19 | Cc1n[nH]c2cc(Nc3ccnc(Nc4cccc(CN5CCOCC5)c4)n3)ccc12 [GW682569] | 17 | 100 | 60 | 45 | 43 | 0 | 12 | 37 | 60 | 95.9
20 | Cn1ccc2ncnc(Oc3ccc(NC(=O)Nc4ccnc(C(F)(F)F)c4)c(Cl)c3)c21 | 58 | 5 | 0 | 27 | 0 | 0 | 0 | 0 | 0 | 0
21 | COc1cccc(CNC(=O)NC2CCN(c3ccnc(Nc4cc(OC)c(OC)c(OC)c4)n3)C2)c1 (stereo not shown) [GSK1379765] | 0 | 52 | 7 | 55 | 0 | 0 | 18 | 22 | 0 | 54
22 | C[C@@H](Oc1cc(-n2cnc3cc(-c4cnn(C)c4)ccc32)sc1C(N)=O)c1ccccc1Cl [GSK580432] | 24 | 100 | 73 | 50 | 0 | 14 | 16 | 25 | 44 | 45

Row | Compound | %Inh (TNNI3K) [%] | %Inh (TRKA) [%] | %Inh (TRKB) [%] | %Inh (TRKC) [%] | %Inh (TRPM6) [%] | %Inh (TSSK1B) [%] | %Inh (TSSK3) [%] | %Inh (TTK) [%] | %Inh (TXK) [%] | %Inh [1] [%]
23 | CS(=O)(=O)c1cccc(CNc2nc(Nc3ccc4c(c3)[C@@H]3C[C@@H]4CNC3=O)ncc2C(F)(F)F)c1 | 0 | 99.2 | 96.8 | 90.4 | 0 | 0 | 6 | 99.8 | 28 | 94.7
24 | COc1cc2nccc(Nc3ccc(Oc4ccccc4)cc3)c2cc1OC.Cl [GI261656] | 0 | 11 | 6 | 6 | 58 | 0 | 11 | 0 | 19 | 4
25 | CC(C)S(=O)(=O)N1CCN(Cc2ccc3c(c2)nc(NC(=O)c2ccsc2)n3C[C@H](O)c2ccccc2)CC1 [GW635815] | 8 | 100 | 94.2 | 95.5 | 18 | 5 | 16 | 29 | 0 | 66
26 | CN1CCN(CCNc2nc3cc(Oc4ccc(NC(=O)Nc5cc(C(F)(F)F)ccc5F)cc4)ccc3[nH]2)CC1.Cl.Cl [GW768504] | 0 | 0 | 0 | 0 | 0 | 8 | 0 | 41 | 0 | 0
27 | Nc1nccc(-c2ccc3c(N)n[nH]c3c2)n1 [GSK1034945] | 13 | 0 | 0 | 0 | 26 | 0 | 27 | 0 | 0 | 34
28 | N#Cc1cccc(C(=O)NC2CCN(c3ccnc(Nc4ccc(F)cc4)n3)C2)c1 (stereo not shown) [GSK1379708] | 4 | 0 | 8 | 28 | 0 | 0 | 18 | 0 | 0 | 14
29 | COC(=O)c1cccc(NC(=O)NC2CCN(c3ccnc(NCc4ccc(F)cc4)n3)CC2)c1 [GSK1379860] | 0 | 0 | 12 | 24 | 0 | 0 | 11 | 0 | 7 | 13
30 | O=C(Nc1n[nH]c2cc(-c3ccco3)ccc12)C1CC1 [SB-737447] | 0 | 57 | 19 | 32 | 0 | 0 | 0 | 18 | 0 | 21
31 | O=C1NCCc2[nH]c(-c3ccncc3)cc21 | 0 | 10 | 19 | 14 | 0 | 0 | 0 | 1 | 2 | 80
32 | COC(=O)Nc1nc2cc(Oc3ccc(NC(=O)Nc4cc(C(F)(F)F)ccc4Cl)cc3)ccc2[nH]1.Cl [GW697465] | 88 | 100 | 99.7 | 99.8 | 0 | 0 | 10 | 1 | 0 | 14
33 | CC(C)c1nc(-c2cccc(NS(=O)(=O)c3ccccc3)c2)c(-c2ccnc(Nc3ccc4c(c3)CN(C)CC4)n2)s1 [GSK1649598] | 85 | 65 | 41 | 0 | 68 | 16 | 0 | 23 | 71 | 55
34 | COC(=O)c1cccc(NC(=O)NC2CCN(c3ccnc(Nc4cc(OC)c(OC)c(OC)c4)n3)C2)c1 (stereo not shown) [GSK1379767] | 0 | 97.1 | 81 | 95.6 | 0 | 9 | 13 | 0 | 0 | 40
35 | CCOC(=O)N1CCC(n2cnc(-c3ccc(F)cc3)c2-c2ccnc(N)n2)CC1 [SB-219952] | 0 | 42 | 34 | 24 | 4 | 0 | 12 | 0 | 16 | 48
36 | CCn1c(-c2nonc2N)nc2cncc(Br)c21 [SB-738004] | 0 | 56 | 20 | 44 | 0 | 0 | 25 | 0 | 0 | 58
37 | Cc1nnc(-c2ccc3occ(-c4ccc(S(C)=O)cc4)c3n2)o1 (stereo not shown) | 0 | 0 | 0 | 0 | 0 | 0 | 0 | 8 | 0 | 0
38 | C[C@@H](Oc1cc(-n2cnc3ccc(-c4ccncc4)cc32)sc1C(N)=O)c1ccccc1Cl [GSK483724] | 6 | 57 | 7 | 18 | 34 | 29 | 17 | 34 | 11 | 18
39 | CN(c1ccccc1CNc1nc(Nc2ccc3c(c2)CC(=O)N3)ncc1C(F)(F)F)S(C)(=O)=O | 0 | 99.2 | 94.7 | 89 | 0 | 12 | 0 | 99.5 | 0 | 88
40 | FC(F)(F)c1cc(Br)cc(Nc2nccc(-c3cnn4ncccc34)n2)c1 [GW810578] | 66 | 48 | 0 | 1 | 0 | 5 | 5 | 41 | 7 | 0
41 | Cc1ccc(Nc2ccnc(Nc3ccc4c(c3)CS(=O)(=O)C4)n2)cc1O.Cl [GW579362] | 70 | 100 | 91.7 | 78 | 25 | 1 | 27 | 81 | 90 | 96.9
42 | Cc1ccc(CC(=O)N2CCc3cc(-c4cn(C)c5ncnc(N)c45)ccc32)cc1 [GSK2634758] | 0 | 10 | 34 | 29 | 5 | 6 | 13 | 0 | 8 | 0
43 | C[C@@H]1CCN(C(=O)N2CCCC2)C[C@@H]1N(C)c1ncnc2[nH]ccc12 | 18 | 85 | 55 | 26 | 4 | 5 | 4 | 89 | 4 | 100
